# Experimental data published in PubChem BioAssay (Tox21).
# Results filed as inconclusive are left out. Activity calls are given as the source filed them. The call rests on the fitted dose curve; in most records, active means well fitted cell-killing curve with a large enough effect in the repeat runs; inconclusive means weak or mixed curves, or effect the other way; inactive means flat fitted curve, though single readings scatter.
# Assay: qHTS assay to identify small molecule antagonists of the androgen receptor (AR) signaling pathway using the MDA cell line in the presence of 0.5 nM R1881 - cell viability counter screen (AID 1259242); further: nearly all actives have a fitted effect of over 45% in size
# Details: MDA-kb2 viability, CellTiter-Fluor protease fluorescence, 16 h; series mostly up to 92.4 µM; viability change, negative = cytotoxic: at the top concentration
# Text: U.S. Tox21 Program National Center for Advancing Translational Sciences [NCATS] NIH Chemical Genomics Center [NCGC] U.S. Environmental Protection Agency [EPA] National Institutes of Environmental Health Sciences [NIEHS] National Toxicology Program [NTP] U.S. Food and Drug Administration [FDA] Tox21 Assay Overview: Androgen receptor (AR) is an important member of the nuclear receptor family. Its signaling plays a critical role in AR-dependent prostate cancer and other androgen related diseases. Considerable attention has been given in the past decades to develop methods to study and screen for the environmental chemicals that have the potential to interfere with metabolic homeostasis, reproduction, developmental and behavioral functions. Therefore AR binding assay for screening androgen antagonists can be used to identify potential endocrine disruptors. MDA-kb2 cells (from ATCC, deposited by Wilson et al.) were used to screen for AR inhibitors against Tox21 compound libraries. These cells are human breast carcinoma cells that were stably transfected with a luciferase reporter gene under control of the MMTV promoter that contains response elements for both androgen receptor (AR) and glucocorticoid receptor (GR). The current screening for identification of AR inhibitors against Tox21 libraries used lower concentration of (0.5 nM) R1881 as a stimulator. The cytotoxicity of the Tox21 compound libraries against MDA-kb2 cell line was tested by measuring live-cell protease activity using CellTiter-Fluor assay in the same wells.
# Tox21 Assay Protocol Summary: MDA-kb2 cells (cells cultured without CO2) were dispensed at 3,000 cells/well in 4 uL of culture medium into white wall/solid-bottom 1536-well plates (Corning Life Sciences, Corning, NY) using a Multidrop Combi (ThermoFisher Scientific, Waltham, MA) dispenser. After the assay plates were incubated at a 37C and 0% CO2 for 5 hr, 23 nL of compounds dissolved in DMSO, positive controls or DMSO only was transferred to the assay plate by a Pintool station (Kalypsys, San Diego, CA). The transfer of compounds was followed by the addition of 1 uL of 0.5 nM (final concentration) agonist (R1881)/culture medium using a Flying Reagent Dispenser (FRD, Aurora Discovery, San Diego, CA). The plates were incubated at 37C and 0% CO2 for 16 hr. For cytotoxicity assay, 1 uL of CellTiter-Fluor reagent (Promega Corporation, Madison, WI) was added to each well using the FRD and after 30 min incubation at 37C and 0% CO2, The fluorescence intensity was measured using ViewLux plate reader (PerkinElmer, Shelton, CT).
# On the % scale 0 is the no-effect control and ±100 the full control effect.
SMILES,"viability change, negative = cytotoxic",Potency
[Cl][Nd]([Cl])[Cl],-1.59% (inactive),
ClC1=C(Cl)C1(Cl)Cl,6.73% (inactive),
O=S(=O)(O)CO,-1.18% (inactive),
Oc1ccc2c(c1)Cc1ccccc1-2,-1.7% (inactive),
CCSC(=O)N(CC)CC,1.97% (inactive),
Cc1ccc2c(c1[N+](=O)[O-])C(=O)c1ccccc1C2=O,-7.86% [at 42.5 µM] (inactive),
O=S(=O)(Cl)c1c(Cl)cccc1Cl,-1.3% (inactive),
CCCc1nc2c(C)cc(-c3nc4ccccc4n3C)cc2n1Cc1ccc(-c2ccccc2C(=O)O)cc1,-4.01% [at 42.5 µM] (inactive),
C=C(C)C(=O)OCCC(F)(F)C(F)(F)C(F)(F)C(F)(F)C(F)(F)C(F)(F)F,2.02% (inactive),
C=Cc1ccc(OC(C)=O)cc1,-2.15% (inactive),
CCCCCc1ccco1,-1.07% [at 42.5 µM] (inactive),
CCOC(=O)c1ccc(NC(=O)CN2CCCCC2)cc1,2.79% [at 42.5 µM] (inactive),
COc1ccc(-c2cc(=S)ss2)cc1,-9.3% [at 42.5 µM] (inactive),
CC(=O)c1ccc[nH]1,4.66% (inactive),
O=c1[nH][nH]c(=O)c2cc([N+](=O)[O-])ccc12,-0.831% (inactive),
O=C1[C@@H]2[C@H]3CC[C@H](C3)[C@@H]2C(=O)N1CCCCN1CCN(c2ncccn2)CC1,-2.79% [at 42.5 µM] (inactive),
CC[C@H]1OC(=O)[C@H](C)[C@@H](O[C@H]2C[C@@](C)(OC)[C@@H](O)[C@H](C)O2)[C@H](C)[C@@H](O[C@@H]2O[C@H](C)C[C@H](N(C)C)[C@H]2O)[C@](C)(O)C[C@@H](C)CN(C)[C@H](C)[C@@H](O)[C@]1(C)O,-5.25% [at 42.5 µM] (inactive),
Cc1ccc(N(CCO)CCO)cc1,0.189% (inactive),
Nc1c(Cl)cc(Cl)cc1[N+](=O)[O-],1.59% (inactive),
CC(C)COC(=O)COc1cc(Cl)c(Cl)cc1Cl,7.73% (inactive),

SMILES,"viability change, negative = cytotoxic",Potency
CC(C)COC(=O)c1ccc(O)cc1,-5.26% (inactive),
C1CCCCC1,0.683% (inactive),
CCCCCCOC(=O)CCCCC,4.01% (inactive),
CC(C)C(=O)OCCOc1ccccc1,3.11% (inactive),
NC(=O)c1ccccc1[N+](=O)[O-],0.421% (inactive),
C=C(C)c1ccccc1,2.77% (inactive),
O=C(O)CO,0.715% (inactive),
CCCCCCCCCCCCCCCC(=O)OCC,0.263% (inactive),
COc1ccc2nc(S(=O)Cc3ncc(C)c(OC)c3C)[nH]c2c1 (stereo not given),,inactive
O=C1NC(=O)c2cccc3cccc1c23,0.342% (inactive),
CCCCCCCCCCCC(=O)OCC(O)CO (stereo not given),0.341% (inactive),
CCCCCCCCCCCSCC(=O)O,-4.77% (inactive),
O=C(O)c1cccc(Oc2ccccc2)c1,0.105% (inactive),
CCC(C)(C)C(=O)O,1.82% (inactive),
Cc1ccc(NC(=O)N(C)C)cc1NC(=O)N(C)C,-3.73% (inactive),
SCCc1cnccn1,-0.442% (inactive),
COC(OC)OC,0.583% (inactive),
CC(CO)(CO)C(=O)O,-1.78% (inactive),
Cc1ccc(N(CC2=NCCN2)c2cccc(O)c2)cc1,-2.24% [at 42.5 µM] (inactive),
CSCC[C@H](NC(=O)[C@H](Cc1c[nH]c2ccccc12)NC(=O)CCNC(=O)OC(C)(C)C)C(=O)N[C@@H](CC(=O)O)C(=O)N[C@@H](Cc1ccccc1)C(N)=O,5.8% [at 42.5 µM] (inactive),
